# The list is not random: actives were taken first. Their share in the collection is about 7.5%.
# Luc counter: Counterscreen for Luciferase (Kinase-Glo TM) Inhibition; Luciferin 4-monooxygenase (Photuris pensylvanica), Q27757; Kinase-Glo luciferase, ATP luminescence, 8 min; Potency, µM (titrated, usually from 38.3 µM), inactives show at the top dose activity change, negative = inhibition, actives largely listed as inhibitors; actives 0.28% (n = 200,000); AID 1379, 2008; also: % is scaled to controls: 0 for no effect and ±100 for the full control effect; nearly all actives have a fitted effect of over 60% in size
#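 Light output from Kinase-Glo luciferase with luciferin and 10 uM ATP in 50 mM imidazole pH 7.2, KCl, MgCl2, Tween 20, BSA; compound pin-delivered, 8-min ambient incubation, then luminescence read.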
# NPC1 prom act: qHTS Assay for NPC1 Promoter Activators; actives 2.4% (n = 320,000); Potency, µM (top dose mostly 9.22 µM), for inactives: at the top dose activation, hits mostly activators; AID 485313, 2010; Huh7 NPC1 promoter luciferase reporter, 24 h; also: % of control where 0% means no effect; nearly all actives have a fitted effect of over 60% in size
#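 Cells: Huh7 expressing luciferase under the NPC1 promoter, 1500/well. Seeded 2 h, compound added, incubated 24 h at 37 °C. Luciferase reagent, 10 min ambient, then luminescence.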
# ELG1 genotoxic: qHTS screen for small molecules that induce genotoxicity in human embryonic kidney (HEK293T) cells expressing luciferase-tagged ELG1. HEK293T ELG1-luciferase reporter, luminescence, 16 h. Potency, µM (titrated, usually from 46 µM), without a hit: at the top dose activity change, positive = activation, usual class: activators. actives 1.3% (n = 330,000). AID 504466, 2011; also: % of control where 0% means no effect; nearly all actives have a fitted effect of over 60% in size
#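 HEK293T cells expressing luciferase-tagged ELG1 were treated with compound or DMSO for 16 hr at 37°C. Luciferase activity was then read after 30 min with ONE-Glo at room temperature; rising signal flags genetic stress.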
# SMN2 splice up: qHTS Assay for Enhancers of SMN2 Splice Variant Expression; HEK293 SMN2-luciferase splicing reporter, luminescence, 30-36 h; Potency, µM (doses to about 46.1 µM), without a hit: at the top dose activity change, positive = activation, most hits filed as activators; actives 2.8% (n = 210,000); also: % of control where 0% means no effect; nearly all actives have a fitted effect of over 55% in size
#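 qHTS luciferase splicing reporter: luminescence rises when SMN2 exon 7 is included in transfected HEK293 cells. Compound exposure lasted 30-36 h at 37C, with 4.5 mM final sodium butyrate as control, followed by a ONE-Glo read.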
# FLuc modulator: qHTS profiling assay for firefly luciferase inhibitor/activator using purifed enzyme and Km concentrations of substrates (counterscreen for miR-21 project). AID 588342, 2011. actives 6.9% (n = 360,000). purified FLuc, Km substrates, luminescence inhibition. Potency, µM (titrated, usually from 57.5 µM), for the others: top-dose activity change, negative = inhibition, most hits filed as inhibitors;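 also: plate controls were vehicle for no effect and reference inhibitor for full effect; nearly all actives have a fitted effect of over 55% in size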
# Target sequence (P08659 whole entry, looked up): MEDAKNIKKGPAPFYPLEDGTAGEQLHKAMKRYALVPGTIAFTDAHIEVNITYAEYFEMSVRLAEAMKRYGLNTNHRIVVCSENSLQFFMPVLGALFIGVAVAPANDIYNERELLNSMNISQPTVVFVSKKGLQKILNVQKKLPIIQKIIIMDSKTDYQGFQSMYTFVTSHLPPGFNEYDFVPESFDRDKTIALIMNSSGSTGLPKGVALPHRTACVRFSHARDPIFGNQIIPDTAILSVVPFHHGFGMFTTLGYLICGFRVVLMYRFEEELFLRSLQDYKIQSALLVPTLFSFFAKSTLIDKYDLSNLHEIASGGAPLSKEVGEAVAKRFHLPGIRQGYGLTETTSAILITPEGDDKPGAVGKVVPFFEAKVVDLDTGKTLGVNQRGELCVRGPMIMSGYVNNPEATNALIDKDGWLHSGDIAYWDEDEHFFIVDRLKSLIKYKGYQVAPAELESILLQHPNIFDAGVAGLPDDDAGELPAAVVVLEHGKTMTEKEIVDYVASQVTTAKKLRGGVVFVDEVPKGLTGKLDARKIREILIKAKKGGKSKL
#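 Biochemical qHTS of compounds, final roughly 60 µM downward over six points, against 10 nM purified firefly luciferase using Km concentrations of substrates (10 uM D-luciferin, 10 uM ATP) in Tris acetate pH 7.5 buffer; luminescence output.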
# Rab9 prom act: qHTS Assay for Rab9 Promoter Activators | Huh7 Rab9 promoter-luciferase reporter, luminescence, 24 h | Potency, µM (doses to about 9.22 µM), for the others: at the top dose activation, negative = inhibition, actives largely listed as activators | actives 2.8% (n = 320,000) | AID 485297, 2010; also: % of control where 0% means no effect; nearly all actives have a fitted effect of over 60% in size
#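 Luminescence from Amplite-detected luciferase (10 minutes, ambient) reports Rab9 promoter activation. Before that, stable Rab9-luciferase Huh7 cells (1500/well, reduced-serum OP-MEM I plus 10% FBS) were exposed to compound for 24 hours at 37C.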
# Numbers without * were called inactive; ? = inconclusive; . = not tested or not shown; [ ] = dose if it differs, or a comment. Calls follow the shape of the dose curve; as a rule, active = well fitted curve in the direction sought with a large enough effect; inconclusive = small, poorly fitted or top-dose-only effect, or another doubt; inactive = no such curve, though single readings can be large; an effect the other way counts as inactive or inconclusive. Potency is read from the fitted curve at half-maximal effect.
SMILES,Luc counter,NPC1 prom act,ELG1 genotoxic,SMN2 splice up,FLuc modulator,Rab9 prom act
Nc1[nH]n(-c2ccccc2)c(=O)c1N=Nc1ccc2c(c1)OCO2,.,3.55µM*,?,.,2.39µM*,3.16µM*
CCOC(=O)C(NCCOC)(NC(C)=O)C(F)(F)F (stereo unspecified),.,-1.7%,-2.8%,.,-1.2%,-3.6%
c1cncc(CNc2ccc3c(c2)OCO3)c1,15.4%,10.9%,9.0%,-5.5%,-19.0%,1.5%
COc1ccccc1N1CCN(c2ccc(NC(=O)c3ccc(C)cc3)cc2C(=O)O)CC1,.,.,.,.,-13.7%,.
O=C(/C(=C/O)N=Nc1cccc(C(F)(F)F)c1)c1ccccc1,0.1%,-0.4%,-2.6%,-86.5%,?,9.3%
COC(=O)c1ccc2nc(-c3ccc(S(C)(=O)=O)cc3)cn2c1,-15.1%,?,9.0%,3.8%,23.9µM*,?
CCC(=O)N1CCc2cc(S(=O)(=O)NC(CC(C)C)C(=O)Nc3cccc(C)c3C)ccc21 (stereo unspecified),.,.,.,-9.7%,0.7%,.
CC(=O)Nc1cccc(NC(=O)c2cccc3cccnc23)c1,.,-0.7%,-3.8%,.,13.5µM*,22.7%
CC(=O)c1cccc(NC(=O)COC(=O)COc2ccccc2C)c1,-0.2%,-3.0%,0.2%,4.5%,-8.3%,-3.0%
Cc1ccc(C(=O)N/N=C\c2ccc[nH]2)cn1,-2.4%,1.4%,15.8%,-21.0%,?,1.1%
Cn1cccc1C(=O)OCc1nc2ccccc2c(=O)[nH]1,.,.,6.4%,.,.,.
CC(C)(C)c1ccc(C(=O)NCC(c2cccs2)S(=O)(=O)c2ccccc2)cc1 (stereo unspecified),.,.,.,.,-5.6%,.
CCOC(=O)Cc1csc(NC(=O)c2cc(=O)c3ccccc3o2)n1,0.7%,-2.0%,-2.7%,5.0%,16.9µM*,12.7%
CN(Cc1nc2c(s1)CCCC2)C(=O)CCc1nnc(-c2ccccc2)o1,.,13.5%,16.0%,.,?,23.4%
COc1ccccc1C(=O)NNC(=O)c1ccc(C)cc1,.,26.5%,?,.,15.1µM*,?
COc1cc2[nH]c(C(=O)Nc3ccc4c(c3)OCCO4)cc2c(OC)c1OC,.,16.9%,?,.,8.49µM*,14.2%
Cc1c(CCC(=O)N2CCC[C@H]2C(=O)O)c(=O)oc2cc3oc4c(c3cc12)CCCC4,.,18.5%,?,.,12µM*,-4.4%
Cc1ccc(NC(=O)C2(C)Cc3ccccc3C(=O)O2)c(C)c1 (stereo unspecified),.,.,.,1.6%,3.7%,.
CC(C)n1cnc2c(Nc3ccc(C(=O)O)cc3)nc(Cl)nc21,.,?,?,.,12µM*,18.5%
Cc1ccc(-n2ncc3c(NNC(=O)c4ccco4)ncnc32)cc1Cl,.,14.8%,?,.,8.49µM*,9.2%
c1cncc(-c2nc(-c3ccco3)cs2)c1,-4.4%,18.2%,29.3%,?,?,22.1%
COc1ccc(/C=N\NC(=O)c2cccc([N+](=O)[O-])c2)cc1Cn1cc([N+](=O)[O-])cn1,-1.7%,-2.1%,-9.8%,.,0.4%,-3.7%
O=C(Nc1ccc(O)c(C(=O)O)c1)c1ccc2c(c1)C(=O)N(CC1CCCO1)C2=O (stereo unspecified),-1.4%,-5.0%,0.2%,-10.3%,9.53µM*,-1.3%
O=C1/C(=C/c2ccc3c(c2)OCO3)Oc2cc(OCC(=O)N3CCC[C@H]3C(=O)O)ccc21,.,2.3%,-2.3%,.,0.536µM*,-0.9%
COc1ccc(NC(=O)c2csc3c2CCCCC3)cc1,.,.,.,7.94µM*,5.36µM*,.
O=C(COc1ccccc1Cl)Nc1ccc2c(c1)OCO2,.,2.82µM*,3.55µM*,.,3.38µM*,?
Cc1cccn2c(=O)c(C(=O)NCCc3ccc(S(N)(=O)=O)cc3)c(O)nc12,.,.,.,-12.8%,3.5%,.

# Compound activity: PubChem, National Center for Advancing Translational Sciences (NCATS)
